High-throughput results (PubChem BioAssay)
RORg inh = blocks mouse ROR gamma transcriptional activity | P51450 | Drosophila S2 Gal4-RORgamma UAS-luciferase reporter, 20 h | Potency, µM (series often up to 53.6 µM), for inactives: top-dose activity change, negative = inhibition, usual class: inhibitors | actives 5.4% (n = 310,000) | AID 2551; also: % is scaled to controls: 0 for no effect and ±100 for the full control effect; nearly all actives have a fitted effect of over 60% in size
Target sequence (P51450 whole entry, looked up, the tested form may be a part): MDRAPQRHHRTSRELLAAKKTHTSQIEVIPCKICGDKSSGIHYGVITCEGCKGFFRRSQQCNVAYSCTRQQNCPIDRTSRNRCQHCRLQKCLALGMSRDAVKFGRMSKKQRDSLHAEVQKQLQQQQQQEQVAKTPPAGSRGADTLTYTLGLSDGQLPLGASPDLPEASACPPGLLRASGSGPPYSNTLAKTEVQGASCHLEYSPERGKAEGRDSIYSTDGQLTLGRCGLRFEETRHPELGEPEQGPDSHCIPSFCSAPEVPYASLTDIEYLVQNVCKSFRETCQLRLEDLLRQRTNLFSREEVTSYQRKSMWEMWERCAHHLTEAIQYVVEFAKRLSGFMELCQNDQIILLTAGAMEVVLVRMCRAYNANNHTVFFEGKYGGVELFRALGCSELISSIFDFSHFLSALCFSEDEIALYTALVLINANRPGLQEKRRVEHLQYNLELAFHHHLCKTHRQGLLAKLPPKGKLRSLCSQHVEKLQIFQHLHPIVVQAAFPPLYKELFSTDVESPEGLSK
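Drosophila Schneider cells stably carrying a metallothionein-driven Gal4 DBD–ROR gamma fusion and a UAS-Photinus luciferase reporter were exposed to compound for 1 hr, then induced with copper sulfate (700 uM final) for 20 hr at ambient temperature before luminescence reading.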
TGFb SMAD3 inh = TGF-b pathway inhibition; Potency, µM (series often up to 46.1 µM), for the others: top-dose activity, negative = inhibition, usual class: inhibitors; AID 588855; HepG2 CAGA-GFP TGF-b/SMAD3 reporter, GFP fluorescence, 18 h; TGF-beta stimulated, 500 pg/mL final; actives 1.2% (n = 410,000); also: % is scaled to controls: 0 for no effect and ±100 for the full control effect; nearly all actives have a fitted effect of over 65% in size
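Read-out: total well GFP (ex488/em500-530) summed from mean per-cell fluorescence. Cells: HEPG2 CAGA-GFP, 1% FBS DMEM, 18 h at 37 degrees C with 500 pg/mL final TGF-beta. Unstimulated wells served as the full-inhibition control; stimulated DMSO wells = 0%.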
S2 tox = cell viability loss in ATXN counter-screen; actives 0.49% (n = 400,000); Potency, µM (highest dose often 56.7 µM), most hits filed as cytotoxic; S2 cells (HEK-293 line with an ATXN2-luciferase reporter) viability, CellTiter-Fluor protease fluorescence, 24 h; also: nearly all actives have a fitted effect of over 40% in size
Gal4-VP16 FLuc = counter-screen for ROR gamma inhibitors: Gal4-VP16 reporter | actives 3.5% (n = 310,000) | Drosophila S2 Gal4-VP16 UAS-luciferase, luminescence, 20 h | Potency, µM (top dose mostly 53.6 µM), for the others: at the top dose activity, negative = inhibition, hits mostly inhibitors;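 also: Gal4-VP16 expression switched on by copper sulfate through the metallothionein promoter; % is scaled to controls: 0 for no effect and ±100 for the full control effect; nearly all actives have a fitted effect of over 50% in size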
HepG2 tox = counter-screen for TGF-b inhibitors: cytotoxicity in HepG2 cells; HepG2 CAGA-GFP viability, ATP luminescence, 18 h; actives 0.76% (n = 410,000); Potency, µM (doses to about 46.1 µM), inactives show top-dose activity change, negative = cytotoxicity, usual class: cytotoxic
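HepG2 CAGA-GFP cells (1000/well, DMEM with 1% FBS) received compound, then TGF-beta at 500 pg/mL final, and were incubated 18 hours at 37 degrees C. Viability was read by CellTiter-Glo luminescence. Media-only wells were set as complete cell-killing and DMSO as no toxicity.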
ATXN2 expr inh = inhibitors of ATXN2 expression | actives 0.72% (n = 360,000) | HEK-293 ATXN2-luciferase reporter, luminescence, 24 h | Potency, µM (titrated, usually from 57 µM), for the others: top-dose activity change, negative = inhibition, usual class: inhibitors; also: % is scaled to controls: 0 for no effect and ±100 for the full control effect; nearly all actives have a fitted effect of over 55% in size
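ATXN2-luciferase reporter cells (luciferase flanked by upstream and downstream ATXN2 gene portions) were treated 24 h at 37 °C with compounds at up to 57 uM. SteadyGlo luminescence gave expression; GF-AFC fluorescence gave viability.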
The depositor's hits bear a star; i = inactive; ? = inconclusive; / = no result shown; [ ] = another dose, or the depositor's remark. Hits are enriched below; roughly 6.3% of the tested compounds scored in any of these assays. Calls follow the shape of the dose curve; as a rule, active = well fitted curve in the direction sought with a large enough effect; inconclusive = small, poorly fitted or top-dose-only effect, or another doubt; inactive = no such curve, though single readings can be large; an effect the other way counts as inactive or inconclusive. Potency is read from the fitted curve at half-maximal effect.

SMILES	RORg inh	TGFb SMAD3 inh	S2 tox	Gal4-VP16 FLuc	HepG2 tox	ATXN2 expr inh
CCCS(=O)(=O)NC(=O)C1(C)CCN(C(=O)c2ccnc(Cl)c2)C1 (stereo not drawn)	/	28%	i	/	-2%	1%
Cc1cc(C)cc(NC(=S)NCc2cccn2C)c1	2.8µM*	-5%	i	10µM*	-1%	7%
Cc1ccc(Cc2cnc(NC(=O)/C(C#N)=C/c3ccc(-c4ccccc4[N+](=O)[O-])o3)s2)cc1	2.2µM*	-6%	?	4.5µM*	-3%	?
Cc1sc2nc(CN(C(=O)NC3CCCCC3)C3CCCC3)[nH]c(=O)c2c1C	8.9µM*	8%	?	14µM*	0%	2%
Cc1ccccc1-n1c(SCC(=O)Nc2ccc(Cl)cc2Cl)nc(O)cc1=O	/	-2%	/	/	6%	/
CCCCCCCCNc1ncnc2ccccc12	2.2µM*	?	i	0.35µM*	-26%	?
Cc1ccc(N=Nc2c(C)[nH]n(-c3ccccc3)c2=O)c(C)c1	?	-7%	i	18µM*	-24%	-36%
N=c1n(CC(=O)c2cccc([N+](=O)[O-])c2)c2ccccc2n1Cc1ccccc1	7.1µM*	-7%	i	?	-34%	-8%
Cc1ccc(-n2ncc3c(Nc4cccc(C(F)(F)F)c4)ncnc32)cc1C	/	?	i	/	-58%	48%
CCC(=O)N1CCN(c2nc(CC)nc3sc4c(c23)CCCC4)CC1	13%	-5%	i	1%	-17%	4%
O=C(NCC1Cc2cccc(-c3nccs3)c2O1)c1ccnc(Cl)c1 (stereo not drawn)	/	/	i	/	/	/
COc1cc(/C=N/NC(=O)Cc2ccc(Br)cc2)cc(OC)c1O	2%	2%	i	-3%	2%	-14%
C[C@@H]1CN([C@H](C)CO)C(=O)CCCn2nncc2CO[C@H]1CN(C)C(=O)c1ccc2ccn(C)c2c1	/	1%	i	/	-17%	3%
CCN(CC)C(=S)Nc1ccc(C(=O)OC)cc1	2%	23%	i	5%	7%	-7%
O=C1C(Cl)=C(NC(=O)c2ccccc2)C(=O)C(Cl)=C1NC(=O)c1ccccc1	7.1µM*	11µM*	?	?	-31%	?
Cc1nn(CCC#N)c2nc(-c3ccccc3)cc(C(F)(F)F)c12	3%	-6%	i	-5%	6%	-7%
C/C(CC(=O)N1CCN(C=O)CC1)=N\NC(=O)c1ccc([N+](=O)[O-])cc1	8.9µM*	0%	i	?	-3%	/
COc1cc(OC)cc(-c2nnc3n2N=C(c2ccccc2OC)CS3)c1	12%	/	/	0%	/	/
CCOc1ccc(CCNCc2c(C(=O)O)c(C)n(Cc3ccccc3F)c2C)cc1	/	-28%	?	/	-62%	3%
CC(C)Cn1c(SCC(=O)NC2CC2)nc2ccccc21	/	-2%	i	/	-31%	/
C=C1[C@@H](O)[C@H](Cc2ccccc2)N(Cc2ccccc2Br)S1(=O)=O	/	?	18µM*	/	10µM*	20µM*
N/C(=N\OC(=O)c1ccc([N+](=O)[O-])cc1Cl)c1ccccn1	10µM*	-19%	i	11µM*	-48%	?
CCOC(=O)c1c(-n2cnnn2)sc2c1CCCC2	-14%	?	i	-26%	-13%	-14%
COc1ccccc1N1C(=O)C=C(Sc2nc(C)cc(C)n2)C1=O	?	11µM*	i	?	11µM*	-28%
CNC(=O)CC1C(=O)N(Cc2ccccc2)C(=S)N1NC(=O)c1cccc(F)c1 (stereo not drawn)	?	-5%	i	-8%	-6%	5%
SMILES	RORg inh	TGFb SMAD3 inh	S2 tox	Gal4-VP16 FLuc	HepG2 tox	ATXN2 expr inh
O=C(CCC(=O)Nc1ccc(F)cc1)N/N=C/c1cc([N+](=O)[O-])ccc1O	10µM*	-8%	?	-11%	-17%	?
CCn1c(SCC(=O)Nc2ncc(C(F)(F)F)cc2Cl)nnc1-c1cccc(C)c1	10µM*	-10%	i	?	1%	-6%
CCOC(=O)c1cccc(NC(=O)CCc2nc(-c3ccc(C)cc3)no2)c1	3.2µM*	?	i	-29%	-5%	-24%
CCOC(=O)CC(NS(=O)(=O)c1ccc2[nH]c3c(c2c1)CCCC3)c1ccccc1Cl (stereo not drawn)	/	20µM*	/	/	-48%	/
COc1ccccc1C(=O)NCC(=O)N/N=C/c1cc(Br)ccc1OC(=O)/C=C\c1ccco1	3.5µM*	-10%	?	7.1µM*	-12%	/
O=C1N[C@@H](c2ccccc2)COC(=O)[C@H](Cc2ccc(F)cc2)CC/C=C/C[C@@H]1CC(=O)N(CCO)Cc1ccccc1	/	?	10µM*	/	-16%	?
Cn1c(C(=O)N2CCOCC2)cc2c(=O)n3ccccc3nc21	-18%	-2%	/	10%	-2%	7%
CC(=O)Oc1ccc(N2C(=O)C3C(C2=O)C2(C)C=CC3(C)O2)cc1 (stereo not drawn)	4µM*	/	/	4.5µM*	/	/
NC(=O)/N=N/C(N)=O	?	/	/	-2%	/	/
COc1ccc(NC(=S)NC(=O)c2ccccc2)cn1	/	-14%	i	/	-24%	40%
CCNC(=S)NN=C1c2ccccc2-c2ccccc21	1.8µM*	?	i	3.2µM*	5%	-16%
COc1cc(OC)c(NC(=O)C(C)n2nc(-c3ccc(C)cc3)c3c(c2=O)CCCC3)cc1Cl (stereo not drawn)	/	?	?	/	-22%	-36%
CCCC(=O)Nc1ccc(O)c(C(C)=O)c1	/	/	i	/	/	8%
S=c1[nH]nc(-c2cccs2)n1Cc1ccccc1	2.8µM*	7%	i	?	-73%	/
c1ccc(-c2ccc(-c3ccccn3)nn2)nc1	5.6µM*	/	/	8.9µM*	/	/
COc1ccc(/C=C/C(=O)c2oc3ccc(F)cc3c2C)cc1	-4%	-4%	i	-5%	-8%	6%
Cc1nc2ccc(NS(=O)(=O)c3ccc(F)c(C)c3)cc2[nH]1	?	-18%	i	7.1µM*	-18%	/
COC(=O)c1cccc(C(=O)N2CCc3c(C(=O)OC)c(OCc4ccccn4)cc(=O)n3CC2)c1	/	/	i	/	/	/
